Most compounds without a hit are left out; they make up all but 12% or so of the library.
USP17 block: blocks human USP17 ubiquitin-rhodamine cleavage | 47,000 compounds, 6.5% hits | inhibition, % at 50 µM | A8MUK1 | purified USP17, Ub-rhodamine cleavage fluorescence, 3 h | AID 1645855
Target sequence (A8MUK1 whole entry, looked up): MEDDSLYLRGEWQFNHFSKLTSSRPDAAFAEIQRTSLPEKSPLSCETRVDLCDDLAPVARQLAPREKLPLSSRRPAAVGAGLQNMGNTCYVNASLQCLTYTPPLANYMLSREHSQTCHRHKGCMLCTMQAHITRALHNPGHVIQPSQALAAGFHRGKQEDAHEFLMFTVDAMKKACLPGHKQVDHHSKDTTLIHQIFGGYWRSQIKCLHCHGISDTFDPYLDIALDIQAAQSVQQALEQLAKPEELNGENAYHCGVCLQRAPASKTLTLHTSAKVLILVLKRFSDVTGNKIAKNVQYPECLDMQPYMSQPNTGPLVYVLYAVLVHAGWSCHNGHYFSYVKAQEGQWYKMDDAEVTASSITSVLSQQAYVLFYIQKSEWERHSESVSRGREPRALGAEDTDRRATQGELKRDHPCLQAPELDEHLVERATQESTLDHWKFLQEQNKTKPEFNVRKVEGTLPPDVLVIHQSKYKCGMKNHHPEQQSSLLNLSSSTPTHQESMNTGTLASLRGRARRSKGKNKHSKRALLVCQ
USP8 inh: inhibitors of human USP8 deubiquitinase. P40818. purified USP8, Ub-rhodamine cleavage fluorescence, 30 min. inhibition, % at 20 µM. 47,000 compounds, 4.2% hits. AID 1645853
USP30 block: inhibitors of human USP30 deubiquitinase. inhibition, % at 25 µM. purified USP30, Ub-rhodamine cleavage fluorescence. 47,000 compounds, 5.3% hits. Q70CQ3
Starred values were filed as active, the others as inactive; i = inactive; x = no result shown. Cut-off read from the data, not from the text of the source: active = inhibition above about 30%; inactive = the rest.

SMILES | USP17 block | USP8 inh | USP30 block
CCOC(=O)c1ccc(NC(=O)C2CCCN(c3nc(-c4ccc(OC)cc4)no3)C2)cc1 (configuration not stated) | 18.8 | 24.1 | 37.4*
CC1(C)c2[nH]c3ccccc3c2C[C@@H]2C(=O)N(C3CCCC3)CC(=O)N21 | -0.7 | 1.7 | 3.9
COc1ccc(-c2c3c(nc4c(C#N)c(C)n(-c5ccccc5)c24)CCC3)cc1 | 17.2 | 15.5 | 14.6
COc1ccc(NC(=O)COc2ccccc2C#N)cc1S(=O)(=O)Nc1ccccc1Cl | 21.9 | -5.6 | -64.5
COc1cccc(S(=O)(=O)N2CCN3C(=O)[C@@H](Cc4ccccc4)N(C)C(=O)[C@@H]3C2)c1 | -0.2 | -1.6 | 20.9
COc1ccc(-c2nc(CNC(=O)c3ccccc3F)cs2)cc1 | 4.2 | -0.1 | 27.8
Cc1cc(-c2cnc(N3CCCC(C)C3)nc2C2CCNCC2)on1 (configuration not stated) | 8.4 | -0.7 | 22.0
COc1cccc(OC)c1C(=O)Nc1c(NCc2ccccc2)c2ccccc2oc1=O | 30.5* | -51.9 | 16.8
COc1ccc(-n2nnnc2CNS(=O)(=O)c2ccc3ccccc3c2)cc1 | 16.7 | 20.1 | 27.8
COc1ccc(CCNC(=O)CSc2nnc(NC(=O)c3ccccc3OC)s2)cc1OC | 9.3 | -45.9 | 31.9*
c1ccc(-c2cnc([C@@H]3COCCN3Cc3csnn3)[nH]2)cc1 | 6.0 | 16.2 | 12.2
Cc1ccccc1CNC(=O)c1cccc(-c2cnc(N3CCCC3)nc2)c1 | 4.6 | 5.9 | 32.4*
COc1cc2c(cc1OC)-c1cc(Oc3ccc(C)c(C)c3)nc(=O)n1CC2 | -43.1 | -67.2 | -462.8
COc1ccc(CN2CCC(NC(=O)C3CCC3)C2)cn1 (configuration not stated) | -7.5 | -4.7 | -15.5
C=Cn1ncc(CN2CCC3(CC2)Nc2ccccc2C2=NCCN23)c1C | -27.2 | -6.4 | -37.5
C=C(C)Cn1c(CNC(=O)Cc2ccccc2)nc2ccccc21 | 11.2 | 10.0 | 22.4
CNc1cc(C)nc(C2CN(C(=O)c3ccc4n[nH]nc4c3)CCO2)c1 (configuration not stated) | 8.9 | 1.3 | 4.8
COc1ccc(CC(=O)Nc2cc(S(=O)(=O)Nc3ccccc3F)ccc2Cl)cc1 | 10.1 | -11.4 | 14.0
O=C(c1cnco1)N1CCCC(c2ncc(Cc3ccc(F)cc3)o2)C1 (configuration not stated) | -10.9 | 0.2 | -16.3
CC(C)C(=O)N1CCc2cc(CNS(=O)(=O)c3ccccc3)ccc21 | 10.5 | 18.0 | 21.9
O=C(COc1ccccc1)Nc1cnc(-c2ccc(Cl)cc2)nc1 | 31.1* | 77.5* | 12.4
O=C(CN(CC(=O)NCc1ccccc1Cl)c1nc2ccccc2s1)NCc1ccccc1Cl | 14.9 | 69.2* | 18.7
CCN1CCN(c2ccc(NC(=O)COc3cccc(C)c3)cc2)CC1 | 19.1 | 1.2 | 31.6*
Cc1ccc(Nc2nc(O)c(CC(=O)Nc3ccccc3C)s2)cc1C | 74.4* | 90.1* | 15.2
COc1ccc(Cl)cc1NC(=O)Cn1c(=O)n(CCCC(=O)NCc2ccc(C)cc2)c(=O)c2sccc21 | 20.0 | 67.6* | 19.7
SMILES | USP17 block | USP8 inh | USP30 block
Cc1cc(OCC(=O)Nc2ccccc2C#N)nc(-c2ccc(F)cc2)n1 | 35.5* | -14.5 | -24.7
COc1cccc(-c2cc(C(=O)Nc3cc(C)n(Cc4ccc(Cl)cc4)n3)no2)c1 | 20.1 | 38.1* | 75.3*
Cc1ccc2nc(C3CCN(Cc4ccc5ccccc5c4)CC3)[nH]c2c1 | -3.7 | 23.1 | -8.3
O=C(CCC(=O)N(c1ccccc1)c1ccccc1)Nc1cccc(C(F)(F)F)c1 | 18.1 | -31.6 | 33.5*
Cc1nc2c(c(=O)n1CC(=O)Nc1ccccc1F)CCN(Cc1ccccc1)C2 | -17.3 | -10.9 | -59.3
Cc1c(CC(=O)Nc2nn[nH]n2)c(=O)oc2cc3c(cc12)CCC1(CCCCC1)O3 | -0.1 | -253.1 | 57.5*
Clc1ccc(-c2cnc3sc(NCCc4ccccn4)nn23)cc1 | 8.0 | -2.3 | 21.8
Cn1cc2c(n1)c(=O)n(Cc1ccc(F)cc1)c(=O)n2CC(=O)NCc1ccccc1 | 12.3 | -47.8 | 25.3
Cc1cc(=O)[nH]c2c1c(-c1ccccc1)nn2C | 2.6 | -1.3 | 12.9
COc1ccc(Nc2nc(NCCCO)nc3c2cnn3C)cc1 | -11.7 | -10.4 | -48.3
Cc1ccc(-n2ncc3c(=O)[nH]c(SCC(=O)NCc4ccco4)nc32)cc1C | -0.8 | 39.5* | -64.7
Cc1oc(C2CC2)cc1C(=O)N1CCC2(CC1)CC1(CO2)Nc2ccccc2-n2cccc21 (configuration not stated) | 71.5* | 92.5* | -4.8
Cc1ccc(NS(=O)(=O)c2cc(C(=O)NCc3ccncc3)ccc2C)c(C)c1 | 10.6 | 21.2 | 19.2
COc1ccc(Cl)cc1-c1nc(-c2cccnc2)no1 | 35.1* | -13.4 | -13.4
COc1ccc(-c2ocnc2C(=O)Nc2cccc(Cl)c2C)cc1OC | 28.0 | -23.0 | 58.4*
COc1ccc(C(=O)Nc2ccc3c(N4CCOCC4)ncnc3c2)cc1 | -12.4 | 7.8 | -19.1
Cc1ccc(C(=O)N2CCC3(CC2)CC2(CO3)Nc3ccccc3-n3cccc32)cn1 (configuration not stated) | 29.0 | 66.8* | -184.5
CN1C(=O)Cc2ccccc2C1C(=O)NCc1cccc(F)c1 (configuration not stated) | 4.6 | 19.5 | 7.3
CCOC(=O)N1CCN(C(=O)CNC(=O)c2cc3c(OC)ccc(OC)c3[nH]2)CC1 | 3.7 | 13.0 | -3.4
C/C=C/C(O)C(C)(C)C1C\C=C/C=C\C=C\C(O)Cc2nc(co2)C(=O)OC(C(C)(C)C(O)/C=C/C)C/C=C\C2OC2/C=C/C=C\c2nc(co2)C(=O)O1 (configuration not stated) | -23.4 | -162.0 | -216.5
O=C(NCCSc1ccc(Br)cc1)c1ccc(F)cc1 | 20.4 | 12.9 | 12.0
COc1ccc(CCNC(=O)C23CC4CC(CC(C4)C2)C3)cc1OC | 1.0 | 9.0 | 8.6
COc1ccc(OCc2nc(-c3cc(C)nc4ccccc34)no2)cc1 | 14.3 | 2.0 | 1.5
Cc1ccc2oc(-c3ccc4c(c3)OCO4)cc(=NC(C)C(=O)O)c2c1 (configuration not stated) | -5.5 | 15.3 | -101.9
O=C(c1csc2ccccc12)N1CCN(c2ccc(Cl)c(Cl)c2)CC1 | 1.3 | 5.6 | 32.6*
SMILES | USP17 block | USP8 inh | USP30 block
Cc1ccc2oc(SCC(=O)NCc3ccccc3)nc2n1 | -8.1 | 7.6 | -8.2
CNc1cc(C(=O)N[C@H]2CC[C@]3(CCC(=O)N3)[C@@H](c3ccccc3)C2)ccn1 | -0.8 | 4.8 | -3.4
NC(=O)c1cc2ccccc2nc1C1CCN(C(=O)Cc2ccc(F)cc2)CC1 | -18.5 | -3.0 | -5.6
COc1cc2c(C#N)c(N3CCCC3)nc3c2c(n1)NC(C)(c1ccc(-c2ccccc2)cc1)N3 (configuration not stated) | -25.0 | 39.0* | i
Nc1nc(-c2ccc3c(c2)NC(=O)CO3)cs1 | -1.1 | -39.8 | 9.2
Cc1cccc(Nc2cc(C3CCCN(CC(N)=O)C3)ccn2)n1 (configuration not stated) | -8.8 | -4.1 | -8.0
CN(c1ccccc1)C1COC2(CCN(C(=O)CN3CCCCC3)CC2)C1 (configuration not stated) | 13.3 | 16.6 | 15.2
CC1CCCN(S(=O)(=O)c2ccc(-n3cnc(C(=O)N4CCOCC4)c3)nc2)C1 (configuration not stated) | 4.9 | 14.4 | 13.2
Cc1c(C)n(-c2ccccn2)c2ncn(Cc3ccco3)c(=N)c12 | -2.7 | -3.1 | -32.3

Bioassay records from PubChem.
